PubChem BioAssay AID745 (Emory University Molecular Libraries Screening Center, 2007)
Out of some 33,000 compounds screened, about 40 (0.1%) were called active. No stated cut-off is given here; in the data, active means z-score below about -3; inactive means the rest. The full list was thinned out, with actives kept by preference.

assay: inhibitors of measles virus growth in cells, primary screen, measles RdRp inhibitor project, cell-based, single point, HTS (AID 745); details: infected Vero cells, GFP fluorescence, 64 h; active compounds read low

z-score, inactive:
CC(=O)N1CCc2cc(S(=O)(=O)CCC(=O)Nc3ccc(C(F)(F)F)cc3)ccc21 -0.69
CC(=O)c1cccc(N2C(=O)c3ccc(C(=O)OCC(=O)c4cccc([N+](=O)[O-])c4)cc3C2=O)c1 -0.12
COc1cc(C2CC(=O)c3cnc(NC(C)=O)nc3C2)cc(OC)c1OC (stereo not given) 1.22
O=C1C2C3c4ccccc4C(C(=O)O)(c4ccccc43)C2C(=O)N1c1ccccc1Cl (stereo not given) -0.65
O=C(CSc1nc2c(cnn2-c2ccc(F)cc2)c(=O)[nH]1)N1CCCCCC1 -0.88
Cc1ccc2nsnc2c1S(=O)(=O)Nc1ccc(Br)cc1 -1.76
CCOC(=O)c1sc(NC(=O)COc2ccc(C(C)C)c(C)c2)nc1C -0.5
Cc1cc(C)cc(NC(=O)CCCn2c(=S)[nH]c3ccccc3c2=O)c1 -1.99
Cc1nn(C)c(C)c1S(=O)(=O)Nc1ccc(C(C)C)cc1 -0.07
CC1Cc2nc(SCC(=O)Nc3cccc(Cl)c3)n(C)c(=O)c2S1 (stereo not given) 0
O=C(NCc1ccccc1)c1ccc(CSCc2ccccc2Cl)o1 -0.18
CCn1cc(C(=O)NCCCN2CCCCCC2)c2cc(OC)c(OC)cc2c1=O -0.6
Cc1ccc2nc(N3CCC(C(=O)NC4CCCCC4)CC3)[nH]c2c1 3.44
CC(=O)N1CCc2cc(Br)cc(S(=O)(=O)NCCCN3CCCCCC3)c21 0.64
CCOCCOC(=O)C1=C(C)NC(=O)NC1c1cccc([N+](=O)[O-])c1 (stereo not given) 4.15
Cc1cc(C(=O)NCCCN=C2NS(=O)(=O)c3ccccc32)c2ccccc2n1 1.11
N#Cc1c(NC(=O)CCCC(=O)O)sc2c1CCCC2 -0.15
Cc1cccc(N2CCN(C(=O)c3ccc4nc5ccc(Cl)cc5c(=O)n4c3)CC2C)c1 (stereo not given) 0.3
CC(=O)Nc1cc(C(=O)N(C)CCC#N)ccc1Sc1ccc(Cl)cc1 -1.08
Cc1cccc(NC(=O)c2cc3c(=O)n4cccc(C)c4nc3s2)c1 -1.13
Cc1cccc(NC(=O)c2ccc(F)c(S(=O)(=O)N3CC(C)CC(C)C3)c2)c1 (stereo not given) -0.97
O=C(Nc1c2c(nn1-c1ccc(F)cc1)CS(=O)(=O)C2)c1ccccc1Cl -1.44
C=CCn1c(SCCCC)nc2sc3c(c2c1=O)CCC3 1.46
CCNS(=O)(=O)c1cc(-c2nnc(Nc3cccc(C(F)(F)F)c3)c3ccccc23)ccc1C -0.06
CCCCNC(=O)c1cnn2c(C)c(Cc3ccccc3)c(C)nc12 -0.18
Cc1cccc(NC(N)=Nc2nc(CSc3ccc(Cl)cc3)cc(=O)[nH]2)c1 0.03
CC(C)c1ccc(NS(=O)(=O)c2ccc3[nH]cc(C(=O)NC4CCCC4)c(=O)c3c2)cc1 -2.24
Cc1cc(N2C(=O)c3ccccc3C2=O)ccc1Br -1.04
CCCCSc1nnc2c(n1)OC(c1ccc3c(c1)OCO3)N(C(C)=O)c1ccccc1-2 (stereo not given) 0.17
CCn1c(SCC(=O)Nc2ccc(F)cc2)nc2c(c1=O)SC(C)C2 (stereo not given) -0.54
COc1ccc(-c2nc3ccccc3n2Cc2ccccc2)cc1OC 0.26
CCOc1ccccc1N(C)C(=O)C1c2cc(OC)c(OC)cc2C(=O)N(C)C1c1cccnc1 (stereo not given) 1.17
CCCCNC(=O)c1ccc[nH]c1=S 0.16
Cc1ccccc1NC(=O)CC1Sc2ccccc2NC1=O (stereo not given) -0.07
Cn1c(=O)c(Cl)c(O)c2ccccc21 0.2
Clc1ccc(-c2ncnn2-c2cccc(Cl)c2)cc1 -0.25
Cc1onc(-c2ccccc2)c1C(=O)N1CCN(c2ccc(OCc3ccccc3)cc2)CC1 -0.43
COc1cc(C2NC(=O)N(C)C(C)=C2C(=O)OCCc2ccccc2)cc(Br)c1O (stereo not given) -0.63
CCOc1ccc(Nc2cc(C(=O)NCCN3CCCC3)c3ccccc3n2)cc1 -0.89
Cc1cccc(C(=O)Nc2ccc(-c3nc4cc(C(C)(C)C)ccc4o3)cc2)c1 -0.77
COc1ccc(C2Nc3ccccc3C(=O)N2c2ccc(Cl)cc2)cc1COc1ccccn1 (stereo not given) 0.19
Cc1ccc(Sc2c(C)nn(C(C)(C)C)c2OC(=O)C2CCCC2)cc1 -0.01
COc1cc(C(=O)Nc2ccc(C(C)=O)cc2)cc(OC)c1OC 0.14
Cc1ccc(CNC(=O)CCSCc2cccc(Cl)c2)cc1 -0.79
CN(Cc1ccccc1)C(=O)Cn1ncc2c(=O)oc3ccccc3c21 1.21
CCCn1c(C(C)NC(=O)C(C)(C)C)nc2ccccc21 (stereo not given) -0.58
Cc1ccc(-n2c(SCC(=O)OCc3ccccc3)nc3c(c2=O)SCC3)cc1 -1
O=P(Cc1cccc(CP(=O)(c2ccccc2)c2ccccc2)n1)(c1ccccc1)c1ccccc1 -1.8
COc1cc(NC(=O)c2noc3c2CCCCC3)c(OC)cc1Cl -0.93
CN(C(=O)CCn1c(=S)oc2ccccc21)C1CCCCC1 -2.69
Cc1ccccc1C(=O)Nc1cccc(F)c1 1.39
N=C1N=C(N)C(Cc2ccccc2)S1 (stereo not given) -0.59
O=C(CCCn1c(=O)[nH]c2cc(Cl)ccc2c1=O)NCCc1c[nH]c2ccccc12 -0.02
O=[N+]([O-])c1ccc(N2CCCCCC2)c(S(=O)(=O)N2CCOCC2)c1 -0.01
CC1CC(C)(C)NC(=S)N1CCC(=O)Nc1ccc(OC(F)(F)F)cc1 (stereo not given) -0.78
O=S1(=O)N=C(N2CCCCC2)c2ccccc21 2.63
COc1ccc(NC(=O)CN(c2cc(C(F)(F)F)ccc2Cl)S(=O)(=O)c2ccccc2)cc1 -0.33
COc1ccc(C2C(C(=O)Nc3ccc(Br)cc3C)c3ccccc3C(=O)N2C)cc1 (stereo not given) -0.56
COc1ccc(Cl)cc1NC(=O)CSc1nc2cc(OC)c(OC)cc2c2nc(C)nn12 -0.11
COC(=O)c1ccccc1Oc1c(F)c(F)nc(NCCO)c1F -0.51
COc1cc(NS(=O)(=O)c2ccc(NC(=O)CN3C(=O)c4ccccc4C3=O)cc2)ncn1 -0.53
Cc1cc(C)cc(NC(=O)C(C)N(c2ccccc2)S(C)(=O)=O)c1 (stereo not given) 0.11
Cc1cc(Cl)ccc1OC1C(=O)N(c2cccc([N+](=O)[O-])c2)C1c1ccccc1Cl (stereo not given) -0.08
COC(=O)Cn1c(=O)n(-c2ccccc2)c(=O)n1CC(=O)OC 1.19
Cc1ccc(-c2cc3nc(C)cc(C(F)(F)F)n3n2)cc1 -0.75
O=C(O)COc1ccc(-c2cc(C(=O)O)c3cc(Br)ccc3n2)cc1 0.41
CC(C)(C)c1nnc(Nc2ccc3c(c2)OCO3)[nH]c1=O -0.67
CC(C)(C)c1ccc(C(=O)Nc2ccc(N3CCOCC3)c(Cl)c2)cc1 -1.1
COCCOC(=O)C1=C(C)NC(=O)NC1c1ccc(Br)s1 (stereo not given) -0.55
COc1ccc(C=NCCC2(c3ccc(OC)cc3)CCOC(C)(C)C2)cc1 (stereo not given) -0.17
O=C1C2C3c4ccccc4C(Br)(c4ccccc43)C2C(=O)N1c1ccc([N+](=O)[O-])cc1 (stereo not given) -0.34
COc1cc(CNc2ccc3[nH]c(=O)[nH]c3c2)ccc1OCc1cccs1 -1.62
O=S(=O)(c1ccccc1)N1CCN(C2CC3CCC2C3)CC1 (stereo not given) -0.28
O=C(Cc1c(C(=O)O)[nH]c2ccc(Cl)cc12)NCc1ccc2c(c1)OCO2 1.5
CCCCCCn1c(SCC(=O)c2ccccc2)nc2c1c(=O)[nH]c(=O)n2C -0.58
CCOc1ccc(C(=O)Nc2ccc3nn(-c4ccc(OC)cc4)nc3c2)cc1Cl 0.27
Cc1ccc(NCc2ccccc2CO)cc1 -0.53
COc1ccc2nc(SCc3ccc(Cl)cc3)[nH]c2c1 0.1
Cc1cccc(NC(=O)c2c(NC(=O)c3ccncc3)sc3c2CCC(C(C)(C)C)C3)c1 (stereo not given) -0.43
COc1cc(NC(=O)c2cc(-c3ccc(Cl)cc3)on2)c(OC)cc1Cl -0.12
COc1ccc(OC)c(NC(=O)c2c(NCc3ccc(C)o3)sc3c2CCC3)c1 -1.95
CCOC(=O)c1cnc2ccc(Cl)cc2c1Nc1ccc2c(c1)OCCO2 -0.29
COc1ccc(OC)c(C2Nc3cccc4cccc(c34)N2)c1 -0.45
Cc1ccc(-c2nnn(CC(=O)Nc3ccc(OC(F)(F)F)cc3)n2)cc1 0.34
O=C1COc2ccc(Cl)cc2N1 0.06
COc1ccc(OC)c2[nH]c(=O)c(CCNC(=O)c3ccccc3I)cc12 -0.19
CC1=C(C(=O)OCC(C)C)C(c2ccc(OCc3ccccc3)cc2)N2C(=O)CCSC2=N1 (stereo not given) -0.14
O=C(COC(=O)c1ccc(N2C(=O)c3ccccc3C2=O)cc1)c1ccc(Cl)cc1 -1.36
O=C(CSc1nc2c([nH]c3ccccc32)c(=O)n1-c1cccc(Cl)c1)Nc1nccs1 -1.08
COCCNC(=O)c1ccc(N2CC3CC(C2)c2cccc(=O)n2C3)c(NC(=O)c2cc3ccccc3oc2=O)c1 (stereo not given) 0.89
